From PubChem BioAssay AID434973 (Sanford-Burnham Center for Chemical Genomics, 2010)
About 4,900 (1.5%) of roughly 330,000 compounds were called active.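 Rule for the calls: active = inhibition above about 50% at the single test dose (limit read from the data); inactive = the rest.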 Only a selection was taken, and actives are over-represented in it overall.

Target: Sentrin-specific protease 7 (Homo sapiens) (UniProt Q9BQF6)
Assay: SENP7 protease inhibitors, primary screen, biochemical, luminescence, uHTS (AID 434973);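 note: plate controls were DMSO with enzyme for no effect and no enzyme buffer wells for full effect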
Conditions: recombinant SENP7, Z-RLRGG-aminoluciferin luminescence, 40 min; at 5 µM; active compounds read high

SMILES	inhibition
CC1C(=O)N(Cc2ccccc2)c2ccccc2N1C(=O)c1ccccc1 (configuration not stated)	-2.81% (inactive)
Cc1cc(N2CCOCC2)nc(-c2ccc(Br)cc2)n1	-7.07% (inactive)
Cc1cnc(C(=O)OCC(=O)N2CCc3ccccc32)cn1	-1.46% (inactive)
COc1ccc(OC)c2[nH]c(=O)c(CCNC(=O)C(=O)c3c[nH]c4ccccc34)cc12	4.26% (inactive)
COC(=O)Cc1csc(/N=C/c2c(O)n(-c3cccc(C(F)(F)F)c3)c(=O)c3ccccc23)n1	-1.46% (inactive)
COc1ccccc1NC(=O)c1ccc2nc(N3C(=O)CCC3=O)sc2c1	-10.2% (inactive)
CCc1noc(C)c1C(=O)N1CCN(S(=O)(=O)c2cccc(C(F)(F)F)c2)CC1	0.961% (inactive)
CC(=O)NNC1=Nc2ccccc2N(C)C(C)C1 (configuration not stated)	1.41% (inactive)
Cc1cc(NC(=O)c2ccc(F)cc2)ccc1NC(=O)c1ccco1	64.1% (active)
CC(=O)NC1C(Oc2ccc(C=O)cc2)OC(COC(C)=O)C(OC(C)=O)C1OC(C)=O (configuration not stated)	5.78% (inactive)
CC1=NN(C(N)=S)C(=O)C1N=Nc1cc(Cl)ccc1Cl (configuration not stated)	-5.66% (inactive)
Cn1c(N)c(C(=O)COC(=O)C23CC4CC(CC(C4)C2)C3)c(=O)n(C)c1=O	-1.02% (inactive)
COc1ccccc1N1CC(O)=C(c2nc3ccccc3s2)C1=N	-12.5% (inactive)
O=C(COC(=O)c1ccncc1)c1ccccc1	-15% (inactive)
CC[C@]1(C(=O)OC)[C@H]2C(=O)N(Cc3ccccc3)C(=O)[C@H]2[C@H]2CN=C(SCc3ccc(C#N)cc3)N21	-3.53% (inactive)
CCN1C(=O)c2cccc3c(N)ccc1c23	95.9% (active)
CN(C(=O)c1cc2c(=O)n3ccccc3nc2s1)C1CCCCC1	-3.91% (inactive)
COc1ccccc1CN(C)C(=O)c1cc2ccccc2o1	6.76% (inactive)
O=C(N/N=C/c1ccc([N+](=O)[O-])cc1)C(=O)N1CCCC1	-3.45% (inactive)
O=C(CN1C(=O)CC(c2ccccc2)S(=O)(=O)c2ccccc21)NC1CCCC1 (configuration not stated)	2.74% (inactive)
Cc1nc2ccccc2nc1N/N=C/c1ccc(O)cc1O	7.72% (inactive)
CC(C)CC(=O)N/C(N)=N/c1nc2ccccc2s1	33.4% (inactive)
CC1CCCC(NC(=O)c2cc(-c3ccncc3)nc3ccccc23)C1C (configuration not stated)	-16.1% (inactive)
Nc1ccc(N=Nc2ccccc2Cl)c(N)n1	82.3% (active)
CN(CCO)c1ccc(/C=N/Nc2nncc3ccccc23)cc1	93% (active)
CN1C(=O)/C(=C\c2cc(Br)cs2)c2ccccc21	80.9% (active)
COc1ccc(C(=O)Nc2ccc3nc(N4CCCCC4)cc(C)c3c2)cc1OC	-1.83% (inactive)
